Laboratory results as given in PubChem BioAssay (NCATS).
“And” between values parts separate entries of the source, which are not always exact repeats. Identical values can stand only once. Records with an inconclusive call do not appear. The source made the active and inactive calls. Unless noted, calls come from the whole dose curve; as a rule, active = well fitted curve in the direction sought with a large enough effect; inconclusive = small, poorly fitted or top-dose-only effect, or another doubt; inactive = no such curve, though single readings can be large; an effect the other way counts as inactive or inconclusive.

Tests used:
[1] = target: Cellular tumor antigen p53 (Homo sapiens) (UniProt P04637); assay: Primary qHTS for small molecule compounds that upregulate eGFP-tagged delta133p53alpha (in N-terminal) cells. (AID 2060322); details: NCI-H358 eGFP-delta133p53alpha fluorescence, 24 h; activation: active compounds read high; note: nearly all actives have a fitted effect of over 75% in size; note: potency is the fitted concentration of half-maximal effect;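 for activation: series mostly up to about 56 µM; 0% = DMSO vehicle and 100% = reference activator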
Chain of Cellular tumor antigen p53 (Homo sapiens) (P04637 whole entry, looked up): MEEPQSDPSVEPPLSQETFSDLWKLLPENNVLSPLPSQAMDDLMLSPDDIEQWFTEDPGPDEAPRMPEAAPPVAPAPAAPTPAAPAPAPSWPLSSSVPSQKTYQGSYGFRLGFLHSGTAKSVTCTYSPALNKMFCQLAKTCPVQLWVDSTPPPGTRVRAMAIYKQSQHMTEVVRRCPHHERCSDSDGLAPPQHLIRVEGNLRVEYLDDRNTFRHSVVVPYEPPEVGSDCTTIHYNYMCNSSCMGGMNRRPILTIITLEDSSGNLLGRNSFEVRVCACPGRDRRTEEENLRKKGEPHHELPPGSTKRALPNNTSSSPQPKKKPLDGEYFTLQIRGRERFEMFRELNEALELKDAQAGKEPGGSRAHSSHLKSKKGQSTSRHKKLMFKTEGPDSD
Method in brief: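 NCI-H358 cells pre-induced 24 h with 10 ng/ml doxycycline to express N-terminal eGFP-delta133p53alpha, then dosed 24 h at 37C without doxycycline; fixed, Hoechst-stained, GFP intensity by laser scanning cytometry, normalized to DMSO (0%) and 57.5 uM 5-azacytidine (100%).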

[2] = target: Aldehyde dehydrogenase, mitochondrial (Homo sapiens) (UniProt P05091); assay: qHTS for Inhibitors of the Aldehyde Dehydrogenase Family (ALDH2) Confirmatory screens (AID 2061303; active = well fitted inhibition curve with a large enough effect; title and protocol of this record describe different tests; note: nearly all actives have a fitted effect of over 45% in size; note: potency is the fitted concentration of half-maximal effect; for activity change, negative = inhibition: % is set by controls: 0 for no effect and ±100 for the full control effect)
[3] = target: Aldehyde dehydrogenase, mitochondrial (Homo sapiens) (UniProt P05091); assay: qHTS for Inhibitors of the Aldehyde Dehydrogenase Family (ALDH2) Primary screen (AID 2061308); note: nearly all actives have a fitted effect of over 55% in size; note: potency is the fitted concentration of half-maximal effect;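 for activity change, negative = inhibition: plate controls were vehicle for no effect and reference inhibitor for full effect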
[4] = target: Retinaldehyde dehydrogenase 3 (Homo sapiens) (UniProt P47895); assay: qHTS for Inhibitors of the Aldehyde Dehydrogenase Family (ALDH1A3) Confirmatory screens (AID 2061311); note: nearly all actives have a fitted effect of over 60% in size; note: potency is the fitted concentration of half-maximal effect
[5] = target: Retinaldehyde dehydrogenase 3 (Homo sapiens) (UniProt P47895); assay: qHTS for Inhibitors of the Aldehyde Dehydrogenase Family (ALDH1A3) Validation screen (AID 2061312); note: nearly all actives have a fitted effect of over 45% in size; note: potency is the fitted concentration of half-maximal effect; for activity change, negative = inhibition: % is set by controls: 0 for no effect and ±100 for the full control effect
[6] = target: Retinaldehyde dehydrogenase 3 (Homo sapiens) (UniProt P47895); assay: qHTS for Inhibitors of the Aldehyde Dehydrogenase Family (ALDH1A3) Primary screen (AID 2061315);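 note: plate controls were DMSO vehicle for no effect and reference inhibitor for full effect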
[7] = target: Aldehyde dehydrogenase 1A1 (Homo sapiens) (UniProt P00352); assay: qHTS for Inhibitors of the Aldehyde Dehydrogenase Family (ALDH1A1) Confirmatory screens (AID 2061316); note: nearly all actives have a fitted effect of over 65% in size; note: potency is the fitted concentration of half-maximal effect; for activity change, negative = inhibition: % is set by controls: 0 for no effect and ±100 for the full control effect
[8] = target: Retinal dehydrogenase 2 (Homo sapiens) (UniProt O94788); assay: qHTS for Inhibitors of the Aldehyde Dehydrogenase Family (ALDH1A2) Confirmation screens (AID 2061314); note: nearly all actives have a fitted effect of over 65% in size; note: potency is the fitted concentration of half-maximal effect; for activity, negative = inhibition: % is set by controls: 0 for no effect and ±100 for the full control effect
[9] = BET inhibitor-based combinations targeting novel dependencies in MECOM-rearranged (r) AML: HNT-34 cell line (AID 2202234); note: nearly all actives have a fitted effect of over 35% in size; note: potency is the fitted concentration of half-maximal effect
Method in brief: (§1)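 Normalized to DMSO and empty-well controls, the luminescence data from CellTiter-Glo after 48 hr drug exposure were fitted across 11 concentrations. Reported metrics are area under the dose-response curve and its Z-transformed form.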

[10] = BET inhibitor-based combinations targeting novel dependencies in MECOM-rearranged (r) AML: UCSD-AML1 cell line (AID 2202235); note: nearly all actives have a fitted effect of over 40% in size; note: potency is the fitted concentration of half-maximal effect
Method in brief: as §1

[11] = BET inhibitor-based combinations targeting novel dependencies in MECOM-rearranged (r) AML: OCI-AML3 cell line (AID 2202232); details: Potency: OCI-AML3 viability; note: nearly all actives have a fitted effect of over 35% in size; note: potency is the fitted concentration of half-maximal effect
Method in brief: (§2)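 Here, 11-point titrations of each agent were applied to 500 seeded cells and incubated 48 hr; CellTiter-Glo signal, scaled against DMSO and empty wells, was integrated as AUC, then Z-scored within the individual line.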

[12] = BET inhibitor-based combinations targeting novel dependencies in MECOM-rearranged (r) AML: MV-4-11 cell line (AID 2202233); note: nearly all actives have a fitted effect of over 45% in size; note: potency is the fitted concentration of half-maximal effect
Method in brief: as §1

[13] = BET inhibitor-based combinations targeting novel dependencies in MECOM-rearranged (r) AML: AML-191 cell line (AID 2202236; note: nearly all actives have a fitted effect of over 35% in size; note: potency is the fitted concentration of half-maximal effect)
Method in brief: as §2

[14] = BET inhibitor-based combinations targeting novel dependencies in MECOM-rearranged (r) AML: AML-194 cell line (AID 2202237; note: nearly all actives have a fitted effect of over 40% in size; note: potency is the fitted concentration of half-maximal effect)
Method in brief: as §2

CCOC(=O)C1=C(N)Oc2ccc(Cl)cc2C1C(C#N)C(=O)OCC (stereo not given)
active: Potency [1] 23.9 µM | Potency [4] 12.7 µM
inactive: Potency [2] | Potency [3] | Potency [5] | Potency [6] | Potency [7]

Cc1ccc(NC(=O)N2CCN(c3nc(N)nc4sc(-c5cccnc5)nc34)CC2)cc1
inactive: activation [1] 26.7%
active: Potency [2] 0.0355 µM | Potency [4] 2.52 µM | Potency [5] 2.82 µM | Potency [8] 14.1 µM | Potency [7] 28.3 µM

COc1cccc(-c2ccc(NC(=O)C3=C(C(=O)O)CCC3)c(F)c2)c1
inactive: activation [1] -4.2% and -13.4% | Potency [2] | Potency [3] | Potency [9] | Potency [10]
active: Potency [7] 12.7 µM

OC/C=C/C=C/[C@H]1Cc2cc(O)cc(O)c2O1
inactive: activation [1] 0.893% | Potency [2] | Potency [3] | Potency [8]

O=C(O)c1cn(C2CC2)c2cc(N3C[C@@H]4C[C@H]3CN4)c(F)cc2c1=O
active: Potency [7] 31.8 µM
inactive: activation [1] 11.7% | Potency [2] | Potency [3] | Potency [4] | Potency [8] | Potency [6]

COc1cc([C@H]2c3cc(O)c(OC)cc3C[C@@H](CO[C@@H]3O[C@H](CO)[C@@H](O)[C@H](O)[C@H]3O)[C@@H]2CO)ccc1O
inactive: activation [1] 9.82% | Potency [2] | Potency [3] | Potency [8]

Cn1cc(-c2ccncc2)c(-c2ccc(OCc3ccc4ccccc4n3)cc2)n1
active: Potency [11] 11.8 µM | Potency [12] 5.9 µM | Potency [9] 23.5 µM
inactive: activation [1] -22.8% and -12.9% | Potency [2] | Potency [3] | Potency [5] | Potency [8] | Potency [6] | Potency [7] | Potency [10]

C[C@@H]1O[C@@H](O[C@H]2[C@H](O[C@H]3CO[C@@H](O[C@H]4CC[C@@]5(C)C(CC[C@]6(C)C5CC[C@]57OC[C@@]8(CC[C@](C)(CO)CC85)[C@H](O)C[C@]76C)C4(C)C)[C@H](O[C@@H]4O[C@H](CO)[C@@H](O)[C@H](O)[C@H]4O)[C@H]3O)O[C@H](CO)[C@@H](O)[C@@H]2O)[C@H](O)[C@H](O)[C@H]1O (stereo not given in full)
inactive: activation [1] -4.58% | activity change, negative = inhibition [2] -29.1% [at 10 µM] | Potency [3] | activity, negative = inhibition [8] -8.29% [at 10 µM] | Potency [6] | activity change, negative = inhibition [7] -22.4% [at 10 µM]

COc1cc2ncc(-c3ccccc3)nc2cc1OC
inactive: activation [1] -16.1% | Potency [2] | Potency [3] | Potency [8]

Cn1cc(Nc2cnccc2C(=O)O)c2cccnc21
inactive: activation [1] 4.33% | Potency [2] | Potency [3] | Potency [4] | Potency [8] | Potency [6]

CC(C)=C1CC2C(CCC2(C)O)C(C)(O)CC1=O (stereo not given)
inactive: activation [1] 1.79% | Potency [2] | Potency [3] | Potency [8] | Potency [6]

COc1cc(C2Oc3c(OC)cc(CCCO[C@@H]4O[C@H](CO)[C@@H](O)[C@H](O)[C@H]4O)cc3C2CO)ccc1O (stereo not given in full)
inactive: activation [1] -6.25% | Potency [2] | Potency [3] | Potency [8] | Potency [6] | Potency [7]

C=C[C@H]1[C@H](O[C@@H]2O[C@H](CO)[C@@H](O)[C@H](O)[C@H]2O)OC=C(C(=O)OC)[C@H]1CCOC(=O)c1cc(O)c(O)c(O)c1
active: Potency [4] 6.18 µM
inactive: activation [1] 0% | Potency [2] | Potency [3] | Potency [8] | Potency [7]

O=C(OC1C=C(CO)C2C(OC3OC(CO)C(O)C(O)C3O)OC=CC12O)c1ccc(O)cc1 (stereo not given)
inactive: activation [1] 12.2% | Potency [2] | Potency [3] | Potency [8]

CCOC(=O)C1=C(N)Oc2ccc(Br)cc2C1C(C#N)C(=O)OCC (stereo not given)
active: Potency [1] 30.1 µM | Potency [4] 11.3 µM
inactive: Potency [2] | Potency [3] | Potency [5] | Potency [6] | Potency [11] | Potency [12] | Potency [10] | Potency [13] | Potency [14]

C/C=C/C=C/c1cc2c(C=O)c(O)c(CC=C(C)C)cc2o1
inactive: Potency [6]
active: Potency [1] 26.9 µM | Potency [2] 11.3 µM | Potency [3] 28.2 µM | Potency [8] 10.1 µM | Potency [7] 11.3 µM

CC1=C2CC3C(CCC3(C)O)C(C)(O)CC2OC1=O (stereo not given)
inactive: activation [1] -2.68% | Potency [2] | Potency [3] | Potency [8] | Potency [6] | Potency [7]

COC(=O)c1c(C)cc(OC(=O)c2c(C)cc(OC)cc2OC)cc1O[C@@H]1O[C@H](CO)[C@@H](O)[C@H](O)[C@H]1O
inactive: activation [1] -15.3% | Potency [2] | Potency [3] | Potency [6]

Cc1[nH]c(/C=C2\C(=O)Nc3cc(-c4ccccc4)ccc32)c(C)c1CCC(=O)O
inactive: activation [1] -26.3% | Potency [2] | Potency [3] | Potency [5] | Potency [6] | Potency [7]

OC[C@@]1(O)CO[C@@H](OC[C@H]2O[C@@H](Oc3c[nH]c4ccccc34)[C@H](O)[C@@H](O)[C@@H]2O)[C@@H]1O
inactive: activation [1] -5.34% | Potency [2] | Potency [3] | Potency [6] | Potency [7]

O=C1NC(=O)C(c2cn(-c3ccccc3)nc2-c2ccc(F)cc2)N1 (stereo not given)
inactive: activation [1] 4.33% | Potency [2] | Potency [3] | Potency [4] | Potency [8] | Potency [6] | Potency [7]

C=CC(=O)Nc1cccc(Nc2nc(Nc3ccc(Oc4ccnc(C(=O)NC)c4)cc3)ncc2F)c1
active: Potency [1] 4.26 µM | Potency [11] 18.6 µM | Potency [12] 6.61 µM | Potency [9] 8.33 µM | Potency [10] 18.6 µM | Potency [13] 16.6 µM | Potency [14] 18.6 µM
inactive: Potency [2] | Potency [3] | Potency [4] | Potency [8] | Potency [6] | Potency [7]
